# Shown are actives, neighbours in structure and some others; about 1.6% of the full set was active somewhere.
# HTR2A ag = activates the mouse 5-HT2A serotonin receptor | P35363 | CHO-K1 mHTR2A beta-arrestin complementation, luminescence; percent of 30 µM serotonin response | actives 0.66% (n = 360,000) | activation, % at 7.6 µM;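 active = activation above a run cutoff, the mean activation of all tested compounds plus 3 SD, cut at about 14% in these data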;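 also: 0% = plate median of compound wells and 100% = 30 µM serotonin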
# Target sequence (P35363 whole entry, looked up): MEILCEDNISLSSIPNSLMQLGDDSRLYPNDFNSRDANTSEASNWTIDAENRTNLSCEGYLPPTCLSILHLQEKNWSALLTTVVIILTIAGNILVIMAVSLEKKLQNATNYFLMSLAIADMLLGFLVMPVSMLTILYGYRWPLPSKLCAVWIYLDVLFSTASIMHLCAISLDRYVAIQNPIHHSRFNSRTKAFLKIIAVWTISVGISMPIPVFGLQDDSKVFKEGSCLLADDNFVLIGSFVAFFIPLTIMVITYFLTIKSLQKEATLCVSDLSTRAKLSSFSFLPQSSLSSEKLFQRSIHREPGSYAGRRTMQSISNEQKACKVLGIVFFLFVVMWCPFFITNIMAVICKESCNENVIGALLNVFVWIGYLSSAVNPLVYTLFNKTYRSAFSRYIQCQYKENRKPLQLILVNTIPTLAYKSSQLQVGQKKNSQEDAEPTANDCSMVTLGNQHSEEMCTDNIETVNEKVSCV
# HTR5A ag ctr = counter-screen for OPRM1-OPRD1 agonists: human HTR5A agonism; P47898; HTR5A agonist assay, luminescence, cell-based; activation, % at 9.3 µM; actives 0.61% (n = 340,000); in the data active = activation mostly above about 9.5%, no sharp cut-off; inactive = mostly below about 7.6%;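 also: 0% = cells with vehicle only and 100% = reference agonist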
# HTR5A inv ag = counter-screen for OPRM1-OPRD1 inverse agonists: human HTR5A inverse agonism | HTR5A cell line, luminescence | inhibition, % at 9.3 µM | actives 0.083% (n = 340,000) | P47898 | AID 504634; in the data active = inhibition mostly above about 23%, no sharp cut-off; inactive = mostly below about 18%;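 also: 0% = cells with DMSO and 100% = no-cell wells with DMSO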
# OPRM1-OPRD1 inv = inverse agonist of human OPRM1-OPRD1 heterodimerization; P35372+P41143; cell-based MOR-DOR heterodimer luminescence, inverse agonism; inhibition, % at 9.3 µM; actives 0.21% (n = 340,000); in the data active = inhibition above about 22%, passing the limit was not always enough;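 also: 0% = cells with DMSO and 100% = wells without cells with DMSO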
# MOR-DOR ag = agonists of human mu-delta opioid receptor heterodimerization; P35372+P41143; cells, OPRM1-OPRD1 heterodimerization, luminescence; activation, % at 9.3 µM; actives 0.3% (n = 340,000); in the data active = activation above about 18%;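 also: 0% = vehicle-treated cells and 100% = reference agonist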
# Starred values were filed as active, the others as inactive; . = not tested or not shown.
SMILES,HTR2A ag,HTR5A ag ctr,HTR5A inv ag,OPRM1-OPRD1 inv,MOR-DOR ag
CCC(C(=O)OCC(=O)Nc1ccc2[nH]c(=O)[nH]c2c1)c1ccccc1 (stereo not drawn),-2,-5,13,8,-1
OCCNc1nc2nonc2nc1NCCO,-1,-6,16,7,-1
CC1CCC(C(C)C)C(OC(=O)Cn2c(-c3ccc(Cl)cc3)[n+](C)c3ccccc32)C1 (stereo not drawn),6,13,-38,-21,4
O=C(NCc1ccccc1)N1CCN(c2ccc(Cl)c(Cl)c2)CC1,18*,1,4,-52,9
O=C(Nc1ccc2c(c1)OCO2)C1COc2ccccc2O1 (stereo not drawn),5,4,4,10,-2
Cc1c(CC(=O)N2CCN(C(=O)C3COc4ccccc4O3)CC2)c(=O)oc2c(C)c(O)ccc12 (stereo not drawn),-6,-3,13,34*,-7
COc1ccc(NC(=O)Cn2nnc(C(=O)NCc3cccc(OC)c3)c2N)cc1,2,-3,11,14,-3
CN(C)CCCN(C(=O)c1ccc(N2C(=O)CCC2=O)cc1)c1nc2c(F)cccc2s1,-6,13*,-36,12,-2
CCCCCC(=O)Nc1ccc(C(=O)COC(=O)Cn2cnc3c2c(=O)n(C)c(=O)n3C)cc1,3,0,0,20,-4
CC(=O)Nc1ccc(NC(=O)CCN2C(=O)c3ccccc3C2=O)cc1,-5,-2,7,6,-1
O=C1C(Cc2ccccc2)Nc2ncnc(N3CCN(c4ccccc4)CC3)c2N1Cc1ccc(Br)cc1 (stereo not drawn),-30,-22,59*,68*,-15
CC1(C(=O)NS(=O)(=O)Cc2ccccc2)CCN1C(=O)Cc1ccccc1Cl (stereo not drawn),3,.,.,.,.
Oc1ccccc1/C=N/NC(=S)NCCc1ccccc1,-1,10*,-38,-23,5
CCc1ccc(NC(=O)CC2C(=O)N(c3ccc(C)cc3)C(=O)N2C2CC2)cc1 (stereo not drawn),1,-4,3,1,0
O=C(O)C1CCC(c2ccc(-c3ccccc3)cc2)CC1 (stereo not drawn),7,6,-16,6,-1
C/C(=N\NC(=O)c1ccccc1[N+](=O)[O-])c1ccc(Br)s1,-5,-1,-1,13,-3
O=C(CSc1ccc(Cl)cc1)NN=C1CCCCCC1,-1,12*,12,-11,2
CN1CCN(C2=C(Cl)C(=O)c3ccccc3C2=O)CC1,3,-3,14,-136,28*
CCCCOc1c(C(=O)Nc2ccccc2)nnn1-c1ccccc1,3,3,-7,-3,1
Cc1noc(C)c1COC(=O)c1ccc2c(c1)S(=O)(=O)c1ccccc1C2=O,0,10*,-34,-39,7
O=C(N/N=C/C=C/c1ccc2c(c1)OCO2)c1ccc([N+](=O)[O-])cc1,3,-2,-21,-13,2
CCOC(=O)N1CCN(C(c2ccccc2)c2sc3nc(C)nn3c2O)CC1 (stereo not drawn),3,3,12,8,-1
O=C(N/N=C/c1cc(Cl)ccc1O)c1ccccc1Br,-13,12*,-35,-35,5
COCCn1c(N)c(C(=O)NS(=O)(=O)c2ccc(C)cc2)c(=O)[nH]c1=O,2,11*,-29,5,-1
OC(c1cc(-c2ccc(C(F)(F)F)cc2)nc(C(F)(F)F)c1)C1CCCCN1 (stereo not drawn),8,2,-8,-27,6
SMILES,HTR2A ag,HTR5A ag ctr,HTR5A inv ag,OPRM1-OPRD1 inv,MOR-DOR ag
COc1ccc(C(=O)c2no[n+]([O-])c2C(=O)c2ccc(OC)cc2)cc1,-3,26*,-56,-200,40*
COc1ccc(-c2cn[nH]c2-c2ccc(OCc3ccccc3)cc2O)cc1,2,2,-5,-60,11
NS(=O)(=O)c1ccc(CNC(=O)c2scc3c2CCCC3)cc1,2,2,-7,15,-3
O=C(Nc1c(C(=O)N2CCOCC2)cnn1-c1ccccc1)c1ccc(F)cc1,15*,0,-4,14,-3
COc1ccc(NC(=O)CSc2nncn2N)c(OC)c1,-1,1,-17,4,-1
Cc1cc(NC(=O)COc2ccc3ccccc3c2Br)no1,-5,12*,-43,-13,2
CNC(=S)NNC(=O)c1cccn(Cc2cccc(C(F)(F)F)c2)c1=O,-7,3,-11,0,0
CC(C)(C)OC(=O)NCc1ccc(NC(=O)c2nc[nH]c2C(=O)N[C@@H](Cc2ccccc2)C(=O)OCc2ccccc2)cc1,2,25*,-105,-228,41*
CCN(c1ccc(C)cc1C)S(=O)(=O)c1nnc(NC(=O)C(C)(C)C)s1,1,9.9*,-38,-27,6
Cc1cc(C)n2nc(SCC(=O)c3cc(C)n(-c4cc(C)on4)c3C)nc2n1,5,4,-12,14,-3
O=c1cc2oc3cc(O)c(O)cc3c(-c3ccccc3[N+](=O)[O-])c-2cc1O,6,-11,44*,50*,-9
CC(C)[C@H](NC(=O)N1CCn2c1nc1ccccc12)C(=O)NCC1CCCO1 (stereo partly drawn),15*,.,.,.,.
O=C(/C=C/c1ccco1)OCC(=O)c1cccc([N+](=O)[O-])c1,-1,1,-3,29*,-5
c1ccc2c(CC3=NCCN3)cccc2c1,8,4,-13,3,-1
CCn1nc(C)c(CN2CCC(C(=O)Nc3cccc(-c4cccc(F)c4)c3)CC2)c1C,2,8.7*,-33,-3,1
CCC(C)[C@@H](NC(=O)OC(C)(C)C)c1nnc(S(=O)(=O)Cc2cccc(C)c2)o1 (stereo partly drawn),0,14*,3,4,-1
Cc1ccc(S(=O)(=O)NCC2CCC(C(=O)NCc3ccco3)CC2)cc1 (stereo not drawn),1,8,-17,9,-2
Clc1ccc(-n2nnc(-c3ncc[nH]3)n2)cc1Cl,-1,-10,25,9,-2
COc1ccc(C2CC(O)(c3ccccc3)Oc3c(C)ccc(C)c32)cc1 (stereo not drawn),0,17,-16,-37,7
COc1ccc(-c2nc(NC(=O)c3ccc(OCC(=O)Nc4ccc(F)cc4)c(OC)c3)sc2C)cc1,-1,15*,6,-102,19*
COC(=O)c1ccccc1OCCOCCOc1cccc2cccnc12,0,11*,-42,9,-2
CC1CCCN(CCCNC(=O)c2cc3c(s2)-c2ccccc2OC3)C1 (stereo not drawn),-8,11*,-43,-10,2
O=c1n(-c2ccccc2)c(=O)n2n1CCC2,-3,10*,10,13,-2
Clc1ccc(/C=C/c2nc3ccccc3[nH]2)c(Cl)c1,0,13*,-17,-33,7

# Screens: PubChem, The Scripps Research Institute Molecular Screening Center
